KB-3-1 tox = kills parental KB-3-1 adenocarcinoma cells. Potency, µM (series often up to 46.1 µM), usual class: cytotoxic. KB-3-1 viability, CellTiter-Glo ATP luminescence, 72 h. 400,000 compounds, 1.4% hits; also: % is scaled to controls: 0 for no effect and ±100 for the full control effect; nearly all actives have a fitted effect of over 60% in size
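Luminescent ATP read-out (CellTiter-Glo) measures survival of drug-naive KB-3-1 cells after 72 h compound exposure at 37 °C. Titration series was screened from lowest to highest concentration, with DMSO vehicle plates as background controls.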
Gal4-VP16 FLuc = inhibits Gal4-VP16 luciferase reporter, ROR gamma counter-screen; Drosophila S2 Gal4-VP16 UAS-luciferase, luminescence, 20 h; Potency, µM (titrated, usually from 53.6 µM), for inactives: top-dose activity, negative = inhibition, usual class: inhibitors; 310,000 compounds, 3.5% hits;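 also: Gal4-VP16 expression switched on by copper sulfate through the metallothionein promoter; % is scaled to controls: 0 for no effect and ±100 for the full control effect; nearly all actives have a fitted effect of over 50% in size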
RORgamma inh = blocks mouse ROR gamma transcriptional activity; Potency, µM (titrated, usually from 53.6 µM), without a hit: at the top dose activity change, negative = inhibition, most hits filed as inhibitors; Drosophila S2 Gal4-RORgamma UAS-luciferase reporter, 20 h; AID 2551; 310,000 compounds, 5.4% hits; also: % is scaled to controls: 0 for no effect and ±100 for the full control effect; nearly all actives have a fitted effect of over 60% in size
Target sequence (P51450 whole entry, looked up, the tested form may be a part): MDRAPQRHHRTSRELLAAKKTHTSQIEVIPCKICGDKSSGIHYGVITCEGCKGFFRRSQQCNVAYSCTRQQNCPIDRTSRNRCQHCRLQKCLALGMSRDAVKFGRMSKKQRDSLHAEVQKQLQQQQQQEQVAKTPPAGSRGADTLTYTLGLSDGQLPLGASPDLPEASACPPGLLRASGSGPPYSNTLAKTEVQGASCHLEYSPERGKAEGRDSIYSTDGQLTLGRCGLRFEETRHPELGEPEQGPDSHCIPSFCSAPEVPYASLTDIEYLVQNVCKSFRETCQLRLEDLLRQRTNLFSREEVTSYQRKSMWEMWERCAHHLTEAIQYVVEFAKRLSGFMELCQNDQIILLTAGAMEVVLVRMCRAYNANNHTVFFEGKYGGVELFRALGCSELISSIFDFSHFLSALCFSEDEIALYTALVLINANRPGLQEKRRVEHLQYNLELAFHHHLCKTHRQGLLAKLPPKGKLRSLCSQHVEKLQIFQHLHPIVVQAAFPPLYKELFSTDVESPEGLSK
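Luminescence from a UAS-regulated Photinus luciferase reporter in stably transfected Drosophila Schneider cells is measured; decreased signal marks ROR gamma inhibition. Fusion expression is induced by 700 uM copper sulfate for 20 hr.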
KB-V1 cytotox = kills drug-selected multidrug resistant KB-V1 cells; Potency, µM (top dose mostly 46.1 µM), hits mostly cytotoxic; 400,000 compounds, 3.4% hits; KB-V1 MDR cells viability, CellTiter-Glo, 72 h; also: % is scaled to controls: 0 for no effect and ±100 for the full control effect; nearly all actives have a fitted effect of over 60% in size
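Drug-selected KB-V1 cells, grown in DMEM lacking phenol red with 10% FBS, receive compound titrations; after three days at 37 degrees C, surviving cell ATP is quantified by CellTiter-Glo luminescence and responses normalized and curve-fitted.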
MCF10A rerep = inducers of DNA re-replication in MCF 10A breast cells | MCF 10A DNA re-replication, Hoechst nuclear intensity, 48 h | Potency, µM (series often up to 46.1 µM), for inactives: at the top dose activity, positive = re-replication, most hits filed as activators | 350,000 compounds, 2.9% hits; also: % of control where 0% means no effect; nearly all actives have a fitted effect of over 50% in size
SW480 rereplic = inducers of DNA re-replication in SW480 colon cancer cells. 340,000 compounds, 1.8% hits. SW480 DNA re-replication, Hoechst DNA content imaging, 48 h. Potency, µM (series often up to 46.1 µM), without a hit: at the highest dose re-replication activation, actives largely listed as activators; also: % of control where 0% means no effect; nearly all actives have a fitted effect of over 55% in size
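First, 250 cells per well were seeded. Next, compound or vehicle (23 nL) was pinned in, plates sat 48 hr at 37 C. Finally Hoechst was added for 40 min before fluorescence scanning.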
* = called active by the depositor; i = inactive; u = inconclusive; x = not tested or not shown; [ ] = another dose, or the depositor's remark. An excerpt weighted towards active compounds, which were near 10% of everything screened. Calls follow the shape of the dose curve; as a rule, active = well fitted curve in the direction sought with a large enough effect; inconclusive = small, poorly fitted or top-dose-only effect, or another doubt; inactive = no such curve, though single readings can be large; an effect the other way counts as inactive or inconclusive. Potency is read from the fitted curve at half-maximal effect.

SMILES	KB-3-1 tox	Gal4-VP16 FLuc	RORgamma inh	KB-V1 cytotox	MCF10A rerep	SW480 rereplic
CC1C(=O)NN=C1C(=O)N/N=C\C(Br)=C\c1ccccc1 (centres undefined)	i	1.6µM*	1.3µM*	i	u	u
O=C(Nc1ccc(F)cc1)C(CCc1ccccc1)N1CCN(c2ccncc2)CC1 (centres undefined)	i	x	x	i	x	x
Cc1ccccc1S(=O)(=O)Cc1ccc(C(=O)N2CCN(c3cccc(C)c3C)CC2)o1	5.2µM*	3%[0.365 µM]	30%	5.8µM*	2.3µM*	4.1µM*
CCOc1cc(C(=O)Nc2cc3c(cc2N2CCCC2)n(C)c(=O)c(=O)n3C)cc(OCC)c1OCC	i	x	x	u	x	x
CCc1cccc(NC(=O)C(CC)n2nc(C)c3sc4ccccc4c3c2=O)c1 (centres undefined)	i	x	x	i	x	x
COc1ccc(S(=O)(=O)Nc2ccc3oc4c(c3c2)CCCC4)cc1	i	x	x	u	x	x
O=C(NC(=S)N1CCOCC1)c1cc2ccccc2o1	i	3.2µM*	1µM*	i	u	0%
Cc1cccc(C)c1NC(=O)C(=O)NCC(c1cccnc1)N1CCc2ccccc21 (centres undefined)	i	x	x	u	x	x
CN(C)c1cccc2c(S(=O)(=O)NC(=O)[C@H]3O[C@@H](n4cnc5c(N)ncnc54)[C@H](O)[C@@H]3O)cccc12	i	x	x	i	x	x
O=C(N/N=C(\c1ccccc1)c1ccccn1)c1ccccc1Cl	u	1.1µM*	0.71µM*	u	u	u
CCN1CCc2c(OCC(=O)Nc3cccc(C)c3C)cccc2C1=O	x	2%	4%	x	x	x
Cc1c(C(=O)OC(C)C)sc(NC(=O)C2CCCO2)c1C(=O)OC(C)C (centres undefined)	i	15%	0%	u	13µM*	15%
COc1ccc(N2CCC(CNC(=S)Nc3c(C)cc(C)cc3C)C2)cc1 (centres undefined)	i	7.1µM*	1.4µM*	i	29%	8%
NNc1nc2ccc(Cl)cc2s1	u	u	u	u	21µM*	u
COC(=O)c1ccccc1NC(=O)C1=CC(c2ccc(C)cc2)=NS(=O)(=O)N1C	i	x	x	i	x	x
O=C(Cn1cnc2c(NCc3ccccc3)ncnc21)NCc1ccccc1	2.9µM*	x	x	7.3µM*	9.2µM*	12µM*
CSC(=S)N/N=C(\C)c1ccccc1	i	4.5µM*	0.45µM*	i	-8%	u
Cc1c(NC(=O)Nc2ccc(Br)cc2F)sc2nc3n(c(=O)c12)CCC(C)CC3 (centres undefined)	i	x	x	i	x	x
COc1ccccc1-c1cc(C(=O)Nc2c(C)n(C)n(-c3ccccc3)c2=O)no1	i	4%	0%	i	-6%	0%
CSCC[C@@H]1NC(=O)C/C=C\[C@@H](C)COC(=O)[C@H](C)COC1=O	x	-1%[10 µM]	-21%[10 µM]	x	x	x
CC(/C=N/n1c(-c2ccccc2)n[nH]c1=S)=C\c1ccco1	i	7.1µM*	u	i	3%	-3%
CC1CC(C)(C)NC(=S)N1CCCC(=O)Nc1ccc(Cl)cc1 (centres undefined)	i	u	4µM*	u	-2%	-3%
Cc1nnc(NC(=O)c2oc3c(ccc4ccccc43)c2C)s1	i	-5%	13µM*	i	-1%	-5%[9.22 µM]
Cc1ccc(N(CC(=O)NCC2CCCO2)S(=O)(=O)c2ccc(Cl)cc2)cc1C (centres undefined)	i	-5%	-11%	i	1%	-7%
CCOc1cc(N2CCOCC2)c(OCC)cc1NC(=O)c1ccc(=O)n(Cc2ccccc2)n1	x	-1%	4%	x	x	x
Cc1cccc(NC(=S)N(CCCN2CCOCC2)Cc2cn(C)c3ccccc23)c1	u	-22%	11µM*	i	u	u
COC(=O)[C@H]1C(OC)[C@@H](OC(=O)c2cc(OC)c(OC)c(OC)c2)C[C@@H]2CN3CCc4c([nH]c5cc(OC)ccc45)[C@H]3C[C@H]21 (some centres undefined)	x	-6%	-34%	x	x	x

From PubChem
